Assay outcomes as filed in PubChem BioAssay.
Compounds with a hit are over-represented: about 5.5% of the library has one in this group of screens.
MBNL1 CUG block: MBNL1-poly(CUG) RNA binding inhibition. Q9NR56. TR-FRET MBNL1-His/biotin-(CUG)12 binding, 665/545 ratio. Potency, µM (highest dose often 57.5 µM), without a hit: at the highest dose activity change, negative = inhibition, actives largely listed as inhibitors. 280,000 compounds, 0.036% hits; active = well fitted inhibition curve with a large enough effect in the signal ratio, with a control signal flat, not every such curve was filed as active; inconclusive = small, poorly fitted or top-dose-only effect, or effect the other way, or a change in a side signal; inactive = no such curve, though single readings can be large or run the other way; the % refers to the signal ratio; note: potency is the fitted concentration of half-maximal effect; % is set by controls: 0 for no effect and ±100 for the full control effect
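His-tagged MBNL1 binding to biotinylated (CUG)12 RNA was measured by TR-FRET using terbium anti-His antibody (0.055 ng/ul final) and streptavidin-XL665 (5 nM final). Compounds were titrated 92 nM to 58 uM; 60 min at room temperature.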
Six1-Eya2 blk: inhibitors of human Six1/Eya2 interaction; 360,000 compounds, 0.56% hits; Q15475+O00167; activity change, % (concentration not given with the values); AlphaScreen GST-Six1/His-Eya2 binding, biochemical; active compounds read low; in the data active = activity change below about -65%; inconclusive = mostly about -30% to -63%; note: % is set by controls: 0 for no effect and ±100 for the full control effect
Target sequence (O00167 whole entry, looked up): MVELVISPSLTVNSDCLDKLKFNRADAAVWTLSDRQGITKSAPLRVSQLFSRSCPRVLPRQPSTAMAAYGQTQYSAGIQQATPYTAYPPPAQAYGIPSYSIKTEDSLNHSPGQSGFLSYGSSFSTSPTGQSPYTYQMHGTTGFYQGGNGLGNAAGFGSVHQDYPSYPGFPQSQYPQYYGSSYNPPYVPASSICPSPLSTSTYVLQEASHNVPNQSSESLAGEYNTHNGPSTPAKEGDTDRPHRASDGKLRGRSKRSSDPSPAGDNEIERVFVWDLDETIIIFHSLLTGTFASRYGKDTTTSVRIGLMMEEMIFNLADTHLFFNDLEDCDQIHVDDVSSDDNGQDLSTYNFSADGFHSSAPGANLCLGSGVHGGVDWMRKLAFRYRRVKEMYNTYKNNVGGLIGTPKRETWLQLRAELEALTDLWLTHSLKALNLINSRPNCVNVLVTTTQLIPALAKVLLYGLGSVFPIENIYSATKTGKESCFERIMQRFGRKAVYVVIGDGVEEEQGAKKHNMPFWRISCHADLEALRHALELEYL
Target sequence (Q15475 whole entry, looked up): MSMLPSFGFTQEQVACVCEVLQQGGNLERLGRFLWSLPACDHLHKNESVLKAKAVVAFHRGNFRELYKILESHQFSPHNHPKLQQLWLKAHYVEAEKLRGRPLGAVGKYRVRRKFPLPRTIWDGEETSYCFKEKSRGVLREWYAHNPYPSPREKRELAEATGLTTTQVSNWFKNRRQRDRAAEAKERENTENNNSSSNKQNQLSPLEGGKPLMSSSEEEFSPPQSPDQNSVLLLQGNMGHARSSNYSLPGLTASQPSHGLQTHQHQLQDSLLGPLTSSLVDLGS
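GST-Six1 + His-Eya2 (5X stock: 250/500 nM); Tris pH 8.0, 300 mM NaCl, 0.05% BSA, 0.02% Tween 20; GSH donor/Ni acceptor beads; 1 h 37 °C dark; AlphaScreen readout.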
CBFb-RUNX1 inh: blocks binding between human CBF-beta and RUNX1 | Q01196+Q13951 | AID 1477 | 230,000 tested, under 10 active | AlphaScreen CBFb-His/RUNX1-biotin binding, biochemical | Potency, µM (doses to about 59.8 µM), for the others: top-dose activity, negative = inhibition, most hits filed as inhibitors; note: % of control where 0% means no effect
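AlphaScreen binding: CBFb-His and RUNX1-biotin (30 nM each) preincubated 20 min, compound added for 15 min, then nickel and streptavidin beads for 90 min, all at room temperature. Disruption of the interaction by any mechanism counts as activity.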
CtBP-E1A inh: CtBP/E1A binding inhibition. AlphaScreen GST-E1A/His-CtBP binding, 1536-well; active compounds read low. activity change, % (test concentration not listed). 340,000 compounds, 0.49% hits. AID 651724; in the data active = activity change below about -65%; inconclusive = mostly about -30% to -63%; note: % is set by controls: 0 for no effect and ±100 for the full control effect
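AlphaScreen with 125 nM GST-E1A and 125 nM His-CtBP (5X stocks) in Tris pH 8.0, 300 mM NaCl, BSA, Tween 20, TCEP. Compounds preincubated 2 h at 37 deg C, then glutathione donor/nickel acceptor beads added for 1 h at 37 deg C in dark.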
VP16 counter: inhibits Gal4-VP16 luciferase reporter, ROR gamma counter-screen; Drosophila S2 Gal4-VP16 UAS-luciferase, luminescence, 20 h; Potency, µM (doses to about 53.6 µM), inactives show top-dose activity, negative = inhibition, hits mostly inhibitors; 310,000 compounds, 3.5% hits; AID 2546;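 note: Gal4-VP16 expression switched on by copper sulfate through the metallothionein promoter; potency is the fitted concentration of half-maximal effect; % is set by controls: 0 for no effect and ±100 for the full control effect; nearly all actives have a fitted effect of over 50% in size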
RORg inh: blocks mouse ROR gamma transcriptional activity. 310,000 compounds, 5.4% hits. Drosophila S2 Gal4-RORgamma UAS-luciferase reporter, 20 h. P51450. AID 2551. Potency, µM (highest dose often 53.6 µM), for the others: at the top dose activity change, negative = inhibition, most hits filed as inhibitors; note: potency is the fitted concentration of half-maximal effect; % is set by controls: 0 for no effect and ±100 for the full control effect; nearly all actives have a fitted effect of over 60% in size
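Stable Schneider cell line, Gal4 DNA-binding domain fused to ROR gamma, UAS-luciferase. Cmpd 1 hr RT → CuSO4 700 uM final → 20 hr RT → luciferase reagent 10 min → luminescence.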
An asterisk follows results filed as active; ? = inconclusive; nt = no result given; [ ] = dose if it differs, or a comment. Unless noted, calls come from the whole dose curve; as a rule, active = well fitted curve in the direction sought with a large enough effect; inconclusive = small, poorly fitted or top-dose-only effect, or another doubt; inactive = no such curve, though single readings can be large; an effect the other way counts as inactive or inconclusive.

SMILES | MBNL1 CUG block | Six1-Eya2 blk | CBFb-RUNX1 inh | CtBP-E1A inh | VP16 counter | RORg inh
COc1cccc(COC(=O)c2c(C)nn(-c3ccccc3)c2Cl)c1OC | -6.6% | 32.9 | nt | 28.6 | 11.4% | 4.2%
Cc1cccc(/C(N)=N/OC(=O)c2cccs2)c1 | 3.9% | 11.1 | 8.0% | 24.1 | ? | 8.91µM*
COc1ccc(NC(=S)N(CCCN2CCC(C)CC2)Cc2cccs2)cc1Cl | -6.1% | -12.2 | 1.8% | 3.4 | -2.3%[10 µM] | 11.2µM*
Cc1cccnc1NC(=S)Nc1ncccc1C | -0.7% | 0.7 | 5.8% | 0.1 | 1.9% | ?
CCCn1c(=S)[nH]c2cc(C(=O)N(CCO)Cc3ccccc3)ccc2c1=O | 4.6% | -3.6 | nt | -5.7 | ? | 12.6µM*
O=C1CSC(=S)N1N=C1CCCCCC1 | -7.0% | -80.0* | -2.2% | -10.3 | 13.0% | -12.2%
O=C(N/N=C/c1ccccn1)c1sc2ccccc2c1Cl | nt | ? | ? | nt | 3.16µM* | 2.82µM*
C/C(=N/Nc1nc(C)cc(-c2ccccc2)n1)c1ccco1 | 10.9% | -2.4 | -2.9% | -4.3 | 17.8µM* | 5.01µM*
Cc1cccc(-c2cc(C(=O)N/N=C/c3cccnc3)c3ccccc3n2)c1 | nt | -6.5 | nt | -20.8 | nt | nt
Cc1cccnc1C(NC(=O)C1CCN(CCCOc2ccccc2)CC1)c1ccc(F)cc1 (configuration not stated) | nt | 1.6 | nt | -14.4 | nt | nt
O=C(COc1ccccc1[N+](=O)[O-])NCC1COc2ccccc2O1 (configuration not stated) | nt | -10.7 | nt | -0.7 | nt | nt
COc1ccc(C(=O)NC(=S)N2CCC(C)CC2)cc1Br | 0.6% | 15.4 | nt | 0.0 | 0.891µM* | 0.631µM*
Cc1ccc(C)c(NC(=S)NCCc2ccc(S(N)(=O)=O)cc2)c1 | nt | -3.9 | nt | 3.2 | nt | nt
CCN(CC)C(=O)C1=C(C)N(Cc2ccccc2)C(=O)C(CC(=O)NCCc2ccccn2)C1 (configuration not stated) | nt | 6.8 | nt | 5.4 | nt | nt
COc1cccc(NC(=O)CN(C)C(=O)CN2C(=O)NC(C)(c3ccc4ccccc4c3)C2=O)c1 (configuration not stated) | nt | -9.4 | nt | -2.2 | nt | nt
Cc1ccc(C(=O)NC2CCCCCCC2)c(Cl)c1 | -6.3% | -0.1 | nt | nt | 8.91µM* | 7.08µM*
CCOC(=O)c1ccccc1NC(=O)CSc1ccc(-c2ccccn2)nn1 | -2.6% | -84.1* | nt | -86.0* | -3.3% | -20.2%
COc1ccccc1OCC(=O)OC/C(O)=C(\C#N)c1nc2ccccc2[nH]1 | 30.8% | -12.5 | -3.2% | nt | -5.0% | 10.8%
Cc1ccc(-n2cc[nH]c2=S)cc1C | nt | 9.2 | 16.8% | -11.8 | -91.9% | 0.0501µM*
Cc1ccc(OCc2nnc(SCC(=O)CC(=O)Nc3ccccc3)o2)cc1 | -10.6% | -2.1 | 2.0% | 2.7 | ? | 12.6µM*
CC(=O)NC(=S)Nc1ccc([N+](=O)[O-])cc1C | ? | -0.3 | 3.8% | 6.0 | -0.5% | -29.8%
C/C(Cn1cnc([N+](=O)[O-])n1)=N\NC(=O)c1ccc(Br)cc1 | ? | 4.3 | -3.4% | -0.6 | -3.8% | ?
Cn1c(CNc2nc3ccccc3n2CCN2CCCCC2)nc2ccccc21 | -14.6% | -21.1 | -3.1% | -9.9 | 3.4% | 15.8µM*
Cc1cccc(Cc2cnc(N3C(=N)SC(c4ccccc4)C3=O)s2)c1 (configuration not stated) | nt | -9.1 | -25.0% | 4.7 | 1.26µM* | ?
CN(C)CCNC(=S)Nc1cccc(Cl)c1 | -23.4% | -0.2 | -5.1% | 0.0 | -7.7% | -15.1%
CCn1c(SCC(N)=O)nc2sc3c(c2c1=O)CCCC3 | -0.4% | 0.5 | -2.2% | 0.3 | ? | 11.2µM*
COc1cc(NC(=S)N2CCN(c3ccccn3)CC2)cc(OC)c1 | -24.7% | -3.1 | -3.2% | 3.5 | ? | 11.2µM*
